# According to PubChem BioAssay (EPA / NIEHS):
# Inconclusive results are not listed. Active and inactive are the calls of the source. The calls were made as follows: active = hit-call score of the fitted dose curve at least 0.9, where 1 is the maximum; inconclusive = response in the unintended direction; inactive = score below 0.9.
# Target: Retinoic acid receptor RXR-alpha (Homo sapiens) (UniProt P19793)
# Test: ATG_RXRa_TRANS: Attagene TRANS-FACTORIAL HepG2 Assay for human Retinoid X Receptor alpha (RXRa) (AID 2283012)
# In short: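 Chimeric NR-GAL4 trans-activation in HepG2, 24 h treatment; reporter transcripts quantified by fluorescence on capillary electrophoresis, analysed for upward change from DMSO.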
# Sequence of Retinoic acid receptor RXR-alpha (Homo sapiens) (P19793 whole entry, looked up): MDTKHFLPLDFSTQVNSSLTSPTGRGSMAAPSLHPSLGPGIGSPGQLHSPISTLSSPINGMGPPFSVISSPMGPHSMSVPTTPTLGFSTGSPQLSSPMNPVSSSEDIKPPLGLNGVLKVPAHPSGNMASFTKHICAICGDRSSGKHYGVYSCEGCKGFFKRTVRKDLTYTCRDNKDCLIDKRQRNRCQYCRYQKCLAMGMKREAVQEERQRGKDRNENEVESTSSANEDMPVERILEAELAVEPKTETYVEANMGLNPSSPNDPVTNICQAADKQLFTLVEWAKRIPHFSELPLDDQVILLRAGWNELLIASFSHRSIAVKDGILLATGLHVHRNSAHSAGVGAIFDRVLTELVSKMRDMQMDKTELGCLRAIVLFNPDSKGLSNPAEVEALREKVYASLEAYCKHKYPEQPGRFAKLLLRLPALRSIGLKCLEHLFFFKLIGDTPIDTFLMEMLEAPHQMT
Structure (SMILES),outcome,AC50
CC(C=O)Cc1ccc(C(C)C)cc1 (centres undefined),inactive,
CCCC1CCC(=O)O1 (centres undefined),inactive,
C[C@H]1C[C@H]2[C@@H]3CCC4=CC(=O)C=C[C@]4(C)[C@@]3(F)[C@@H](O)C[C@]2(C)[C@@]1(O)C(=O)COP(=O)(O)O,inactive,
O=C(O)c1cccc(C(F)(F)F)c1,inactive,
C=C(C)C(=O)O,inactive,
CC(=O)Nc1ccc(CC(=O)O)cc1,inactive,
CCC/C=C/C=O,inactive,
COc1cc(C(C)(C)C)c(O)c(C(C)(C)C)c1,,15.4 µM (active)
CCOC(=O)c1ccccc1OC,inactive,
CNCCCC12CCC(c3ccccc31)c1ccccc12,inactive,
CC(C)C1CCC(O)CC1 (centres undefined),inactive,
CN1Cc2c(N)cccc2C(c2ccccc2)C1 (centres undefined),inactive,
CCCCCCCCCCCCOCCO,inactive,
CCCCc1ccc(N)cc1,inactive,
C=O,inactive,
CCCCN,inactive,
CN(C)c1ccc(O)c2c1C[C@H]1C[C@H]3[C@H](N(C)C)C(=O)C(C(N)=O)=C(O)[C@@]3(O)C(=O)C1=C2O,inactive,
O=[N+]([O-])c1ccc(Nc2ccc(Nc3ccccc3)c(S(=O)(=O)O)c2)c([N+](=O)[O-])c1,inactive,
CCCCCC=CCC(=O)OC,inactive,
C=C(C)[C@@H]1CC[C@@H](C)C[C@@H]1O,inactive,

Structure (SMILES),outcome,AC50
COc1cc2ncnc(Nc3cccc(Cl)c3)c2cc1OC,inactive,
O=c1[nH]nnc2ccccc12,inactive,
CC1(C)CCC(C)(C)c2cc(C(=O)Nc3ccc(C(=O)O)cc3)ccc21,inactive,
CCN(CC)c1ccc2c(-c3ccccc3C(=O)O)c3ccc(=[N+](CC)CC)cc-3oc2c1,inactive,
COC(=O)Cc1cccc2ccccc12,inactive,
CC(c1cc2ccccc2s1)N(O)C(N)=O (centres undefined),inactive,
CCC(=O)OCCC(C)CCC=C(C)C (centres undefined),inactive,
CC(C)(N)CO,inactive,
C=C(C)C1CCC(C)CC1O (centres undefined),inactive,
CC(C)(C#N)c1cc(Cn2cncn2)cc(C(C)(C)C#N)c1,inactive,
C=C(C)[C@@H]1CCC2=CC(=O)C[C@@H](C)[C@]2(C)C1,inactive,
CCOC(=S)SSC(=S)OCC,inactive,
C=C(C)C(=O)NCCCN(C)C,inactive,
C[C@]12CC[C@H]3[C@@H](CCC4=CC(=O)CC[C@@]43C)[C@@H]1CC[C@@H]2C(=O)CO,inactive,
C=COCCOCCOCCOC=C,inactive,
OCCOCCOCCOCCO,inactive,
Cc1ccc(S)cc1,inactive,
Cc1ncc([N+](=O)[O-])n1C,inactive,
C[Si](O[Si](C)(C)C)O[Si](C)(C)C,inactive,
CC(=O)C(C)=O,inactive,

# Target: human Retinoid X Receptor beta (RXRb), RXRB (gene 6257) (UniProt P28702)
# Test: ATG_RXRb_TRANS: Attagene TRANS-FACTORIAL HepG2 Assay for human Retinoid X Receptor beta (RXRb) (AID 2283013)
# In short: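 After a 24 h incubation with test chemical, transfected HepG2 cells carrying NR-Gal4 fusions and GAL4-UAS reporter transcription units yield RNA whose reporter cDNA is FAM-labelled, HpaI-cut and sized by capillary electrophoresis; increases over DMSO are scored.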
# Sequence of human Retinoid X Receptor beta (RXRb), RXRB (gene 6257) (P28702 whole entry, looked up): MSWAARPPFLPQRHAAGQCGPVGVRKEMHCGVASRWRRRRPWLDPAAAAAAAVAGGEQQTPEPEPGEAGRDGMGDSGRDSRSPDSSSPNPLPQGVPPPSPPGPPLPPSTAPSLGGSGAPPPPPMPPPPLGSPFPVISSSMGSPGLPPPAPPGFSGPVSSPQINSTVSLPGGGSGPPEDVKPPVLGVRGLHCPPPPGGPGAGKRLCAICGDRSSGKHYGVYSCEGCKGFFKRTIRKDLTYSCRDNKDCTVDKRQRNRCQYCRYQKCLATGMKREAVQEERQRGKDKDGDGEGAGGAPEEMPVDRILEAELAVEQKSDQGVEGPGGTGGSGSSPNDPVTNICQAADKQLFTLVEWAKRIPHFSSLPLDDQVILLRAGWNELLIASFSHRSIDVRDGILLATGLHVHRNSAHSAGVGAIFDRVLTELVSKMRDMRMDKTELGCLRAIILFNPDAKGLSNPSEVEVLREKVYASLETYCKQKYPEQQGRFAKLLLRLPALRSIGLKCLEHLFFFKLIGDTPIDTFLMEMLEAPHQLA
Structure (SMILES),AC50,outcome
COc1cc(C(C)(C)C)c(O)c(C(C)(C)C)c1,0.745 µM (active),
CCOC(=O)c1ccccc1OC,,inactive
CCCCN,,inactive
CN(C)c1ccc(O)c2c1C[C@H]1C[C@H]3[C@H](N(C)C)C(=O)C(C(N)=O)=C(O)[C@@]3(O)C(=O)C1=C2O,,inactive
CC1(C)CCC(C)(C)c2cc(C(=O)Nc3ccc(C(=O)O)cc3)ccc21,,inactive
CCC(=O)OCCC(C)CCC=C(C)C (centres undefined),,inactive
CCOC(=S)SSC(=S)OCC,,inactive
Cc1ncc([N+](=O)[O-])n1C,100 µM (active),
C[Si](O[Si](C)(C)C)O[Si](C)(C)C,61.7 µM (active),
